Screening results as filed in PubChem BioAssay.
ClpP mod: qHTS Assay for Activators of ClpP; purified B. subtilis ClpP, FRET peptide cleavage, 20 min; 1.9% of 340,000 active; ATP-dependent Clp protease proteolytic subunit (Bacillus subtilis (strain 168)), P80244; AID 651965, 2013; Potency, µM (series often up to 57.5 µM), without a hit: top-dose activity change, negative = active; active = well fitted falling curve with a large enough effect; inconclusive = small, poorly fitted or top-dose-only effect; inactive = no such curve, though single readings can be large or run the other way; also: potency is read from the fitted curve at half-maximal effect; the source files actives as falling curves though it sought activators and does not explain the sign; nearly all actives have a fitted effect of over 65% in size
Target sequence (P80244 whole entry, looked up): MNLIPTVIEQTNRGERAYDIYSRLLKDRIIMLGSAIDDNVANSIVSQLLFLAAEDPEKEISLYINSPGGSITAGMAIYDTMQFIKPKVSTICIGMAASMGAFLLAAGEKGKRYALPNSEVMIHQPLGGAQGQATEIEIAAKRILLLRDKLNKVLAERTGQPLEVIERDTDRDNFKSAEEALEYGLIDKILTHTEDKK
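Buffer: 100 mM Tris/HCl pH8, 100 mM KCl, 0.05% low protease BSA, 2.5% glycerol, 0.01% Tween-20. ClpP 10 microg/mL final; 20 min RT; delta FRET normalized to ADEP and DMSO controls.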
D3 ag: D3 dopamine receptor (human) agonism; max activation, %; 0.58% of 410,000 active; P35462; D3R DiscoveRx beta-arrestin cells, luminescence, 90 min; in the data active = max activation above about 30%; also: 0% is about no effect
Target sequence (P35462 whole entry, looked up): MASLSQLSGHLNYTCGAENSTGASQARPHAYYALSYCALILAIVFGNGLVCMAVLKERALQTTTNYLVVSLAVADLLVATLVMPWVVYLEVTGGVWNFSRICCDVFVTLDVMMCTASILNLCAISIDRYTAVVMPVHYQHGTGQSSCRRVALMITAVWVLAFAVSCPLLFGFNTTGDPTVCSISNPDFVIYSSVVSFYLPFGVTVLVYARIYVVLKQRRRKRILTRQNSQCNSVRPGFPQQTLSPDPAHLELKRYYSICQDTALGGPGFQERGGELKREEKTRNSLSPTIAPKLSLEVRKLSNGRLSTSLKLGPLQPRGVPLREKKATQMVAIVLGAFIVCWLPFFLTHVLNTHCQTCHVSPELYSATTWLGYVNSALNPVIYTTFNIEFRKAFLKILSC
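Agonist mode: compounds and dopamine controls were applied to plated cells for 90 min at 37 degrees C after an overnight attachment at 1500 cells/well. Luminescent read-out followed 30 - 60 minutes at room temperature with DiscoveRx detection reagent.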
DRD3 antagonist: antagonists of human D3 dopamine receptor; max response, negative = inhibition, %; 2.5% of 360,000 active; D3R cells, DiscoveRx beta-arrestin luminescence, antagonist mode; active compounds read low; AID 652054; in the data active = max response below about -50%; inconclusive = no clear call, values can overlap the other calls; also: % is scaled to controls: 0 for no effect and ±100 for the full control effect
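Cells expressing the human receptor were seeded at 1500 cells/well, incubated overnight at 37 degrees C in 5% CO2, then exposed to library compounds with dopamine controls for 90 minutes at 37 degrees C before luminescent detection.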
TDP1 cell noCPT: qHTS for Inhibitors of human tyrosyl-DNA phosphodiesterase 1 (TDP1): qHTS in cells in absence of CPT | DT40 Tdp1-/- hTDP1 cells, no CPT, ATP luminescence, 48 h | Potency, µM (highest dose often 46.2 µM), for the others: at the highest dose activity change, negative = growth inhibition, usual class: inhibitors | 15% of 420,000 active | AID 686978, 2013; also: potency is read from the fitted curve at half-maximal effect; % is scaled to controls: 0 for no effect and ±100 for the full control effect; nearly all actives have a fitted effect of over 55% in size
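Growth kinetics read by CellTiter-Glo luminescence after ≥48 hr at 37 °C. Cells: DT40 Tdp1-/- stably carrying human TDP1, 400 per well, compound exposure in the absence of CPT (DMSO vehicle).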
DT40 TDP1 CPT: growth inhibition of DT40 Tdp1-/-;hTDP1 cells with camptothecin (screen for TDP1 inhibitors) | chicken DT40 Tdp1-/-;hTDP1 cells + 20 nM CPT, ATP luminescence, 48 h | Potency, µM (highest dose often 46.2 µM), for the others: at the top dose activity change, negative = growth inhibition, usual class: inhibitors | 12% of 420,000 active | AID 686979; also: potency is read from the fitted curve at half-maximal effect; % is scaled to controls: 0 for no effect and ±100 for the full control effect; nearly all actives have a fitted effect of over 55% in size
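Cell growth measured by CellTiter-Glo luminescence after a minimum 48 h, 37 C compound exposure with 20 nM CPT in Tdp1-knockout DT40 cells stably expressing hTDP1, seeded 400/well; qHTS titration format.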
IL-1B inflam inh: inflammasome signaling inhibition, IL-1 beta readout | THP-1 LPS/ATP IL-1B secretion, AlphaLISA, 16 h; active compounds read low | activity change, % at 57.5 µM | 4.7% of 360,000 active; in the data active = activity change below about -50%; inconclusive = mostly about -30% to -49%; also: % is scaled to controls: 0 for no effect and ±100 for the full control effect
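Secreted IL-1B measured by AlphaLISA bead assay after 16 h compound exposure of THP-1 cells; compounds (final up to 57.5 uM) added 1 h before LPS (250 ng/mL) and ATP (1.25 mM) stimulation; lower signal means less secretion.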
* = called active by the depositor; u = inconclusive; x = no result shown. Only some compounds are listed: those with a hit (about 21% of all), similar ones and a draw of the others. Unless noted, calls follow the shape of the dose curve; as a rule, active = well fitted inhibition curve with a large enough effect; inconclusive = small, poorly fitted or top-dose-only effect; inactive = flat fitted curve, though single readings scatter.

SMILES	ClpP mod	D3 ag	DRD3 antagonist	TDP1 cell noCPT	DT40 TDP1 CPT	IL-1B inflam inh
CCOCCCN(C(=O)Cn1nnc(-c2ccc(C)o2)n1)C(C(=O)NC1CCCC1)c1ccc(C)o1 (stereo not drawn)	x	1	9	u	u	-52*
O=C(c1ccccc1)N1N=C(c2ccco2)CC1c1cccs1 (stereo not drawn)	x	-1	-13	21µM*	u	-14
Cc1nc2cc(-c3ccccc3)nn2c(C)c1CCC(=O)NCCc1ccccc1	4%	8	x	u	16µM*	x
CCCn1c(C)cc(C(=O)COc2ccc(-c3nnco3)cc2)c1C	x	-7	-6	7.3µM*	4.6µM*	x
Cc1ccc(SCC(=O)Nc2cc(S(=O)(=O)N3CCCCC3)ccc2C)cc1	1%	0	1	u	u	-25
O=S(=O)(c1cnc[nH]1)N1CCc2ccccc21	0%	12	5	23µM*	u	18
Cc1c(NC(=O)c2cc3c(s2)-c2ccccc2OC3)cccc1[N+](=O)[O-]	0%	-11	9	18µM*	u	-73*
CC(=O)c1ccc(NC(=O)C2CCN(c3nnc(C)c4c(C)n(-c5ccccc5)nc34)CC2)cc1	u	-18	x	21µM*	15µM*	x
COc1ccccc1C(=O)Nc1ccc(-c2nnn(CC(=O)NCc3ccco3)n2)cc1	-6%	4	-4	15%	-11%	-19
S=c1[nH]nc(CSc2nc3ccccc3s2)n1Cc1ccccc1	-2%	-5	u	-9%	2%	25
Cc1cccc(OCC(=O)NCCNC(=O)c2ccccn2)c1	x	3	-12	3%	-3%	12
CCN(CC)C(=O)[C@H]1CC(CC(=O)NCCCn2ccnc2)C(=O)N2CCc3c([nH]c4ccccc34)[C@]12C (stereo partly drawn)	0%	2	-10	-14%	-8%	7
CCc1ccc2nc(SCC(=O)N3CC(=O)Nc4ccccc43)c(C#N)cc2c1	0%	-2	u	16µM*	u	56
CN(C)CCCNC(=O)/C=C/c1ccc2c(c1)OCO2	16µM*	7	11	7%	15%	3
CC(=O)c1cccc(NC(=O)CC(c2ccc(C)cc2)N2Cc3ccccc3C2=O)c1 (stereo not drawn)	-11%	-4	x	16µM*	u	x
COc1cc(C)nc(NCc2ccccc2)n1	-1%	-5	7	u	u	18
COc1ccc(CCNc2ccncn2)cc1	1%	17	28	15µM*	9.2µM*	-5
CC1Cc2ccccc2N1C(=O)CSc1nc(-c2ccccc2)cs1 (stereo not drawn)	-2%	0	1	26µM*	u	-21
COc1ccc(S(=O)(=O)NCCc2sc(-c3cccnc3)nc2C)c(F)c1	4%	-13	x	x	x	x
Cc1ccc([C@H]2C[C@H](O)[C@@H](n3cc(COC(=O)c4ccccc4)nn3)CN2Cc2cccs2)cc1	-12%	-2	11	23µM*	21µM*	u
COc1ccc(-c2csc(C(C)(O)c3cccc(F)c3)n2)cn1 (stereo not drawn)	-14%	-17	-16	23µM*	23µM*	13
COc1ccc(-c2cccc(NS(=O)(=O)c3cccs3)c2)nn1	-1%	-22	x	u	u	x
CC(C)(C)c1ccc(C(=O)N/C(=C/c2cccs2)C(=O)NCc2ccco2)cc1	1%	-11	-13	u	u	-68*
O=C(c1cccs1)N1CCN(c2nc3ccccc3s2)CC1	-4%	3	17	u	u	52
O=c1oc2ccccc2c(N2CCN(c3ccccc3F)CC2)c1CN1CCCC1	-1%	-13	x	u	u	x
SMILES	ClpP mod	D3 ag	DRD3 antagonist	TDP1 cell noCPT	DT40 TDP1 CPT	IL-1B inflam inh
COc1ccc(N(CC(=O)Nc2cccnc2)S(=O)(=O)c2ccccc2)cc1OC	x	-14	2	-15%	-11%	8
O=C(Nc1cccc(S(=O)(=O)NC2=NCCC2)c1)c1cnc(Cl)c(Cl)c1	0%	-13	1	-18%	-21%	-30
CCCCn1cc(S(=O)(=O)c2ccccc2)c(=O)c2cc(F)c(N3CCN(CCC)CC3)cc21	-14%	-17	x	21µM*	u	x
CCOc1ccc(C2C(=O)N(C3CCCCC3)CC(=O)N2Cc2ccc(F)cc2)cc1OC (stereo not drawn)	-2%	-10	x	-23%	u	x
CCCc1cc(=O)oc2c3c(cc(OCC(=O)N[C@@H](C)C(=O)O)c12)OC(C)(C)CC3	0%	0	-5	4%	2%	8
COc1cc(/C=C/c2nc(C#N)c(N3CCCCCC3)o2)cc(OC)c1OC	4%	0	x	16µM*	15µM*	x
Cc1ccc(CN2CCc3nc(N4CCN(C)CC4)ncc3C2)s1	2%	-19	x	u	u	x
O=[N+]([O-])c1ccccc1CN1CCN(Cc2ccc3ccccc3c2)CC1	1%	-1	-21	-11%	-28%	2
CC(C)(C)C(=O)NCCc1csc2nc(-c3ccc(F)cc3)nn12	-1%	16	x	15µM*	u	x
Cc1csc(NC(=O)c2ccc(S(=O)(=O)N3CCN(C)CC3)cc2)n1	x	-5	6	-11%	-16%	12
O=C1OCCC1Sc1nnnn1-c1ccc(Cl)cc1 (stereo not drawn)	x	-3	-7	-3%	4%	-18
O=C(Nc1ccc(F)cc1F)N1CCCC(c2nc(-c3ccc(F)cc3)no2)C1 (stereo not drawn)	1%	3	-16	u	18µM*	-15
Cc1ccccc1/C=N/Nc1ccnc2cc(Cl)ccc12	-5%	-4	-17	u	10µM*	-103*
CCOC(=O)N1CCN(C(=O)c2nn(C)c3c2CSc2ccccc2-3)CC1	-1%	3	15	16µM*	u	-17
CN(N=O)C(=O)N[C@H]1C(O)C(O)C(CO)O[C@@H]1O (stereo partly drawn)	x	x	x	-12%	1%	x
COc1ccc(Nc2nc(C)nc3c2nnn3Cc2ccccc2Cl)c(OC)c1	15%	2	-21	1%	-5%	0
Cc1nnc(N2CCC(C(=O)N3CCCCC3)CC2)c2nn(-c3ccc(Cl)cc3)c(C)c12	-10%	-10	-8	u	21µM*	-28
